This is a sample that favours compounds with a hit; in the whole collection about 1.4% have one here.
MbtI inh: blocks the Mycobacterium tuberculosis siderophore enzyme MbtI | P9WFX0 | purified MbtI enzyme, fluorescence intensity read-out | inhibition, % (test concentration not listed) | actives 0.89% (n = 100,000); in the data active = inhibition mostly above about 56%, no sharp cut-off; inactive = mostly below about 77%
Mtb MenB inh: Mtb MenB enzyme inhibition; AID 540299; inhibition, % (no concentration beside the values); MenB enzyme assay, absorbance read-out; actives 0.43% (n = 100,000); in the data active = inhibition above about 21%, passing the limit was not always enough
Target sequence (P9WNP5 whole entry, looked up): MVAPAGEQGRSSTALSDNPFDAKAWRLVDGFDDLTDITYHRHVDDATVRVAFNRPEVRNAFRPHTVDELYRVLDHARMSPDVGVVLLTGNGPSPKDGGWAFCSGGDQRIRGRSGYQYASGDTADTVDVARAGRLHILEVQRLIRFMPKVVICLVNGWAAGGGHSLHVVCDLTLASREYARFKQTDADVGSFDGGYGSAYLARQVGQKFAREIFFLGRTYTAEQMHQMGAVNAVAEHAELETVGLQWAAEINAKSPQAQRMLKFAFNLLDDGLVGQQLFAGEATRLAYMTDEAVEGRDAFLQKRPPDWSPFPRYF
PV pol inh: poliovirus RNA polymerase inhibition; P03300; poliovirus polymerase elongation, fluorescence polarization; stronger effect = lower value; % elongation, % (compound at 16.7 µg/mL); actives 0.66% (n = 150,000); AID 588519; in the data active = % elongation below about 90%
Active calls of the source: *; · = not tested or not shown; + = active, no number; ! = a repeat was not active.

SMILES	MbtI inh	Mtb MenB inh	PV pol inh
Cn1c(N)c(C#N)c2c(c1=S)CCCC2	24	-45	88*
O=C1CSC(=S)N1/N=C/c1cccs1	34	-97	99
CNC(=O)c1c(C)[nH]c(=S)c(C#N)c1-c1ccco1	99*	-26	103
CN(C)S(=O)(=O)N=C1C=CC(=NS(=O)(=O)N(C)C)C=C1	10	-3	88*
O=C(Cn1nnc(-c2ccncc2)n1)N(C1CCCCC1)C1CCCCC1	0	+	104
CCOC(=O)c1cc(-c2ccccn2)nc2c1c(=O)n(CC(=O)OC)c(=O)n2Cc1ccccc1	10	-15	81*
CSCCC(=O)Nc1ccccc1I	-38	5	106
CCN(CC)S(=O)(=O)c1ccc(NC(=O)CSc2nncn2-c2ccccc2)cc1	-13	0	107
CSc1nc2ccccc2n1CN1CCN(Cc2cccs2)CC1	9	15	100
Cn1c(-c2ccccc2)c(C(=O)CN2CCN(C(=O)c3ccco3)CC2)c2ccccc21	18	-28	104
C=CCn1c(C)cc(C(=O)CSC2=Nc3ccccc3C3CC=NN23)c1C (stereo not given)	4	55*	102
CCS(=O)(=O)c1ccc(O)c(N=Cc2ccc(C)o2)c1	10	-16	91
Cc1ccc(S(=O)(=O)N(CC(=O)NC2CCCCC2)Cc2ccco2)cc1C	-12	12	106
COc1ccc(C(=O)Nc2ccc3c(c2)C(=O)N(CCC(=O)O)C3=O)cc1	1	-6	101
Cc1cccc(-c2nsc(SCC(=O)N3CCCCC3)n2)c1	49	6	102
Cc1ccc(CCNC(=O)c2cnc3c(-c4ccc(F)cc4)c(C)nn3c2C)cc1	·	·	76*
CC(C)Cn1cc(NC(=O)Nc2cccnc2)c2ccccc2c1=O	119	0	101
OCCNc1ncnc2scc(-c3ccc(F)cc3)c12	18	-2	103
C=CCN(C(=O)CSc1nnc(CC)n2c1cc1oc(C)cc12)c1ccccc1	3	45*	101
NC(=O)C1CCN(C(=O)C2(c3cccs3)CCOCC2)CC1	17	14	102
Cc1ccc(/C=C2/SC(=O)NC2=S)o1	61	-173	39
O=C1C=CC(=O)N1c1cc(C(F)(F)F)ccc1Cl	98*	·	101
C=CCNc1nc(C(=O)OCC(=O)Nc2scc(-c3cccs3)c2C(=O)OCC)cs1	-3	-22	·
O=C(Cc1ccccc1Cl)NC1(O)C(=O)c2ccccc2C1=O	-9	-10	83*
O=c1c(Cl)c(Cl)cnn1Cc1ccccc1	22	-20	97
SMILES	MbtI inh	Mtb MenB inh	PV pol inh
O=C(c1ccccc1)N1CCC(O)(c2cccnc2)CC1	0	-19	101
Cc1cc(NC(=O)C2CC3CCCN3C23C(=O)N(C)c2ccccc23)ccc1Br (stereo not given)	26	-10	99
CC1CCc2cc(F)ccc2N1C(=O)c1cc(S(=O)(=O)N2CCCC2)cn1C (stereo not given)	0	-17	104
C=C(C)CN=c1scc(-c2cccs2)n1/N=C/c1ccc(O)c(O)c1	7	-11	107
CCc1c(C)sc(NC(=O)c2noc3c2CC(C(C)(C)C)CC3)c1C#N (stereo not given)	36	-16	98
Cc1cccc(Cn2cc(C(=O)c3ccc(C)c(C)c3)c(=O)c3cc4c(cc32)OCO4)c1	11	-16	103
CCOC(=O)N1CCN(c2nc(-c3ccccc3)cc(C(F)(F)F)n2)CC1	-2	2	100
COc1cc(OC)c(CNc2ccc3cn[nH]c3c2)cc1Br	-31	0	97
Cc1cccc(C(=O)N/C(=C/c2ccco2)C(N)=O)c1	22	-11	100
Cc1nnc(SCC(=O)Nc2ccc(Cl)cc2Cl)n1C	-13	·	101
COc1c(O)cc2c(c1O)C1OC(CO)C(O)C(O)C1OC2=O (stereo not given)	3	43*	99
CCOC(=O)N1CCN(CC2CCCCC2)CC1	-24	-6	100
C/[N+]([O-])=C\c1cccnc1	14	10	96
CCN1C(=O)S/C(=C/c2cc(Br)c(OCC(=O)O)c(OC)c2)C1=O	1	-10	99
O=C(c1cnoc1)c1cc(Cl)cc(Cl)c1O	-29	·	101
Cc1[nH]c(=S)sc1CC(=O)N(C)Cc1ccccc1Cl	76*	-12	104
CN1CCN(C(CNC(=O)NC2CCCCC2)c2ccc(F)cc2)CC1 (stereo not given)	1	-17	101
CNc1nc(-c2ccc(O)cc2O)cs1	13	-105	104
CNc1nnc(Sc2nnc(NC)s2)s1	90*	-16	91
Cc1ccc(C)c(OCCC(=O)O)c1	-3	-14	113
CN1CCN(C(c2ccccn2)c2c(-c3ccccc3)n(O)c3ccccc23)CC1 (stereo not given)	22	-9	88*
CCOC(=O)[C@@H]1Nc2c(ccc(C(=O)O)c2C)[C@@H]2C=CC[C@H]12	50	-20	99
C=CCN(C)C1CC(=O)N(c2ccc(C)c(Cl)c2)C1=O (stereo not given)	95*	10	99
O=C(CSc1ccccc1C(=O)N(Cc1ccncc1)Cc1cccnc1)N1CCCC1	4	-38	111
CCCOC(=S)NC1OCC(O)C(O)C1O (stereo not given)	·	-2	109
SMILES	MbtI inh	Mtb MenB inh	PV pol inh
CCOc1cc(C#N)c(-n2nnc3c(sc4nc(C)cc(C)c43)c2=O)cc1OCC	·	·	78*
COc1ccc(Cl)cc1NC(=O)c1sc2nc(-c3ccc(OC)c(OC)c3)ccc2c1N	·	·	104
CC(C)CNC(=O)C1CCCCC1C(=O)O (stereo not given)	·	-5	106
CCn1c(N)c(C(=O)NC)sc1=S	87*	-21	97
N#Cc1ccc(COC(=O)CSC2CCS(=O)(=O)C2)cc1 (stereo not given)	-15	-20	105
O=C(O)c1nc(-c2ccccc2)cc(-c2ccccc2)n1	15	35*	100
CCN(CC)C(=O)COc1ccccc1C(=O)NCc1ccccc1	-6	27*	102
NC(=O)c1ccc(OCC(=O)NC(=O)NCC2COc3ccccc3O2)cc1 (stereo not given)	-12	-32	·
COc1cc(NC(=O)CS)cc(OC)c1	90*	-107	99
CCOC(=O)c1c(-c2ccc(C)cc2)csc1NC(=O)c1cc(-c2ccc(C)c(F)c2)on1	·	·	111
CN1CC(=O)N(c2ccccc2)C1=S	0	-66	102
O=C(NC(=S)NCc1ccccc1)C1CCCC1	76*	-24	99
COC1(NS(=O)(=O)c2ccc(C)cc2)C(C)=CC(=O)C=C1C	94*	·	·
O=C(Nc1sc2c(c1C(=O)Nc1cccc(Cl)c1)CCCC2)c1cccs1	·	·	77*
Cc1nc2c(=O)n(-c3cc(C(F)(F)F)ccc3Cl)nc(C)c2s1	-9	-7	104
CC(C)n1c(=S)[nH]c2scc(-c3cccs3)c2c1=O	13	-54	105
Cc1ccc(C(=S)N2CCOCC2)cc1	97*	1	98
C/C(C/C(C)=C1/SC(=S)NC1=O)=C1\SC(=S)NC1=O	81*	-54	102
CCCCCn1c(CO)nc2ccccc21	-15	16	100
COc1cc2c(cc1OC)CN(c1ccc3ccccc3n1)CC2	-27	-5	89*
S=c1sc2ccccc2n1CN1CCOCC1	90*	24	99
N#Cc1c(C(F)(F)F)nc(=O)n2ccccc12	107	2	92
